In the supplement of paper PMC9942566:
Structures can show the parent of a compound that is named as a salt. ± gives the standard deviation of the averaged measurements.

system: Serratia marcescens K904 PosmB-luxCDABE reporter (pMQ747); assay: PosmB-lux reporter fold induction (RLU/OD600 relative to no-compound control), highest over Biolog concentrations; higher = stronger reporter activation; settings: ΔrcsB mutant CMS5177; 4 h
Procedure: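 Serratia marcescens K904 (wild type) or its isogenic ΔrcsB mutant, carrying the Rcs-dependent PosmB-luxCDABE reporter plasmid pMQ747, was grown in LB at OD600 0.1 in Biolog Phenotype MicroArray plates PM11-20 for 4 h at 30-32°C. Each compound is present at 3-4 proprietary concentrations (not stated); per the Fig. S1 legend the value given is the highest fold over those wells. Three independent trials.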

| Compound | PosmB-lux reporter fold induction |
| --- | --- |
| CO[C@@H]1[C@@H](O[C@@H]2O[C@H](C)[C@@H](O[C@H]3C[C@@](C)(O)[C@@H](OC(=O)CC(C)C)[C@H](C)O3)[C@H](N(C)C)[C@H]2O)[C@@H](CC=O)C[C@@H](C)[C@@H](O)/C=C/C=C/C[C@@H](C)OC(=O)C[C@H]1OC(C)=O [josamycin] (Biolog plate: PM19, well positions: A2-4) | 9.66 ± 6.6 |
| O=c1ccc2ccc(O)cc2o1 [umbelliferone] (Biolog plate: PM19, well positions: C5-8) | 0.964 ± 0.57 |
| CO[C@@]1(NC(=O)Cc2cccs2)C(=O)N2C(C(=O)O)=C(COC(N)=O)CS[C@@H]21 [Cefoxitin] (Biolog plate: PM14, well positions: E1-4) | 1.2 ± 0.19 |
| CN[C@@H]1[C@H](O)[C@H](NC)[C@H]2O[C@@]3(O)C(=O)C[C@@H](C)O[C@H]3O[C@@H]2[C@H]1O [Spectinomycin] (Biolog plate: PM12, well positions: G1-4) | 1.6 ± 0.68 |
| Oc1c(I)cc(Cl)c2cccnc12 [5-chloro-7-iodo-8-hydroxy-quinoline] (Biolog plate: PM16, well positions: A9-12) | 1.51 ± 0.53 |
| COc1cc(NS(=O)(=O)c2ccc(N)cc2)ncn1 [sulfamono-methoxine] (Biolog plate: PM17, well positions: C9-12) | 1.4 ± 0.25 |
| CO[C@H]1C[C@H](O[C@H]2[C@H](C)[C@@H](O[C@@H]3O[C@H](C)C[C@H](N(C)C)[C@H]3O)[C@@H](C)C[C@@]3(CO3)C(=O)[C@H](C)[C@@H](O)[C@@H](C)[C@@H](C)OC(=O)[C@@H]2C)O[C@@H](C)[C@@H]1O [Oleandomycin] (Biolog plate: PM15, well positions: F5-8) | 2.18 ± 0.57 |
| [Cl][Fe]([Cl])[Cl] [ferric chloride] (Biolog plate: PM16, well positions: G5-8) | 1.47 ± 0.36 |
| OB(O)O [Boric acid] (Biolog plate: PM14, well positions: C1-4) | 23.8 ± 12 |
| CN1CCN(CCCN2c3ccccc3Sc3ccc(C(F)(F)F)cc32)CC1 [Trifluoperazine] (Biolog plate: PM13, well positions: G9-12) | 1.43 ± 0.36 |
| Cc1cc(C)nc(NS(=O)(=O)c2ccc(N)cc2)n1 [Sulfamethazine] (Biolog plate: PM12, well positions: D5-8) | 1.41 ± 0.34 |
| C[C@H]1c2cccc(O)c2C(=O)C2=C(O)[C@]3(O)C(=O)C(C(N)=O)=C(O)[C@@H](N(C)C)[C@@H]3[C@@H](O)[C@@H]21 [Doxycycline] (Biolog plate: PM13, well positions: C5-8) | 1.91 ± 0.69 |
| CO[C@@H]1[C@@H](OC(N)=O)[C@@H](O)[C@H](Oc2ccc3c(O)c(NC(=O)c4ccc(O)c(CC=C(C)C)c4)c(=O)oc3c2C)OC1(C)C [Novobiocin] (Biolog plate: PM12, well positions: D9-12) | 2.74 ± 1.3 |
| CS(=O)(=O)c1ccc([C@@H](O)[C@@H](CO)NC(=O)C(Cl)Cl)cc1 [thiamphenicol] (Biolog plate: PM18, well positions: A9-12) | 0.916 ± 0.32 |
| N=C(N)N [Guanidine hydrochloride] (Biolog plate: PM15, well positions: A5-8) | 2.09 ± 0.16 |
| O=C(N[C@H](CO)[C@H](O)c1ccc([N+](=O)[O-])cc1)C(Cl)Cl [Chloramphenicol] (Biolog plate: PM14, well positions: F1-4) | 1.87 ± 1.1 |
| O=C(O)c1cc(O)c(O)c(O)c1 [gallic acid] (Biolog plate: PM19, well positions: A5-8) | 1.33 ± 0.48 |
| COc1ccc(C[C@H](N)C(=O)N[C@H]2[C@@H](O)[C@H](n3cnc4c(N(C)C)ncnc43)O[C@@H]2CO)cc1 [Puromycin] (Biolog plate: PM15, well positions: F9-12) | 3.56 ± 1.7 |
| C1COCCOCCOCCOCCOCCO1 [18-crown-6 ether] (Biolog plate: PM20, well positions: D9-12) | 1.53 ± 0.55 |
| Nc1ccc(S(N)(=O)=O)cc1 [sulfanilamide] (Biolog plate: PM16, well positions: B5-8) | 1.59 ± 0.33 |

| Compound | PosmB-lux reporter fold induction |
| --- | --- |
| CO[C@H]1C[C@H](O[C@H]2[C@H](C)[C@@H](O[C@@H]3O[C@H](C)C[C@H](N(C)C)[C@H]3OC(C)=O)[C@@H](C)C[C@@]3(CO3)C(=O)[C@H](C)[C@@H](OC(C)=O)[C@@H](C)[C@@H](C)OC(=O)[C@@H]2C)O[C@@H](C)[C@@H]1OC(C)=O [troleandomycin] (Biolog plate: PM20, well positions: H9-12) | 2.33 ± 1.1 |
| O=c1[nH]c(=O)n([C@H]2C[C@H](O)[C@@H](CO)O2)cc1C(F)(F)F [trifluorothymidine] (Biolog plate: PM18, well positions: B1-4) | 1.09 ± 0.28 |
| [Cl-].[Li+] [lithium chloride] (Biolog plate: PM17, well positions: F1-4) | 2.92 ± 1 |
| NC(CO)C(=O)NNCc1ccc(O)c(O)c1O (stereo not given) [Benserazide] (Biolog plate: PM20, well positions: A9-12) | 0.916 ± 0.14 |
| CC1(C)S[C@@H]2[C@H](NC(=O)[C@H](N)c3ccc(O)cc3)C(=O)N2[C@H]1C(=O)O [Amoxicillin] (Biolog plate: PM11, well positions: B1-4) | 0.968 ± 0.11 |
| O.O=S(=O)([O-])[O-].O=S(=O)([O-])[O-].O=S(=O)([O-])[O-].[Al+3].[Al+3] [aluminum sulfate] (Biolog plate: PM16, well positions: F9-12) | 1.54 ± 0.56 |
| OCC(O)CS (stereo not given) [thioglycerol] (Biolog plate: PM19, well positions: H5-8) | 1.08 ± 0.56 |
| C[C@H]1O[C@@H](n2cc(F)c(=O)[nH]c2=O)[C@H](O)[C@@H]1O [5-fluoro-5'-deoxyuridine] (Biolog plate: PM18, well positions: H1-4) | 1.75 ± 0.72 |
| OC(CCN1CCCCC1)(c1ccccc1)c1ccccc1 [pridinol] (Biolog plate: PM20, well positions: F9-12) | 1.5 ± 0.42 |
| c1cnc2c(c1)ccc1cccnc12 [1,10-Phenanthroline] (Biolog plate: PM15, well positions: C9-12) | 1.32 ± 0.23 |
| CN[C@@H]1[C@H](O[C@H]2[C@H](O[C@H]3[C@H](O)[C@@H](O)[C@H](NC(=N)N)[C@@H](O)[C@@H]3NC(=N)N)O[C@@H](C)[C@]2(O)CO)O[C@@H](CO)[C@H](O)[C@H]1O [dihydro-streptomycin] (Biolog plate: PM19, well positions: G5-8) | 0.97 ± 0.18 |
| O=C(O)c1cn(C2CC2)c2cc(N3CCNCC3)c(F)cc2c1=O [ciprofloxacin] (Biolog plate: PM20, well positions: D5-8) | 1.49 ± 0.33 |
| CO[C@@]1(NC(=O)CSCC#N)C(=O)N2C(C(=O)O)=C(CSc3nnnn3C)CS[C@@H]21 [Cefmetazole] (Biolog plate: PM15, well positions: A9-12) | 1.51 ± 0.23 |
| CN(C)[C@@H]1C(O)=C(C(=O)NCN2CCCC2)C(=O)[C@@]2(O)C(O)=C3C(=O)c4c(O)cccc4[C@@](C)(O)[C@H]3C[C@@H]12 [Rolitetracycline] (Biolog plate: PM13, well positions: D9-12) | 1.73 ± 0.11 |
| [Cl-].[Cs+] [Cesium chloride] (Biolog plate: PM13, well positions: F1-4) | 1.64 ± 0.47 |
| NCC(=O)O [Glycine] (Biolog plate: PM13, well positions: F5-8) | 1.39 ± 0.27 |
| NC[C@@H]1O[C@H](O[C@H]2[C@@H](O)[C@H](O[C@@H]3[C@@H](O)[C@H](N)C[C@H](N)[C@H]3O[C@H]3O[C@H](CO)[C@@H](O)[C@H](O)[C@H]3N)O[C@@H]2CO)[C@H](N)[C@@H](O)[C@@H]1O [Paromomycin] (Biolog plate: PM12, well positions: C1-4) | 1.42 ± 0.79 |
| CC(C)NCC(O)COc1cccc2ccccc12 (racemic) [D,L-propranolol] (Biolog plate: PM20, well positions: B5-8) | 1.24 ± 0.19 |
| Nc1ccc2cc3ccc(N)cc3nc2c1 [proflavine] (Biolog plate: PM20, well positions: D1-4) | 1.91 ± 0.49 |
| C[n+]1cc2c3c(ccc2c2ccc4cc5c(cc4c21)OCO5)OCO3 [Sanguinarine] (Biolog plate: PM14, well positions: A9-12) | 1.14 ± 0.32 |
